# Bioassay records: PubChem BioAssay, SRMLSC
# Spn PMK inh – blocks S. pneumoniae phosphomevalonate kinase. purified PMK, PK/LDH-coupled NADH absorbance 340 nm. AID 539. 65,000 tested, 0.49% active. inhibition, % at 10 µM;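 active = top-ranked compounds by inhibition in the single 10 µM screen, taking a fixed number of the strongest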;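 note: 0% = full reaction with DMSO carrier and 100% = background rate without enzyme reaction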
# DPM-DC inhibit – S. pneumoniae DPM-DC inhibition | purified DPM-DC, PK/LDH coupled NADH fluorescence | calls only at 10 µM | 65,000 tested, 0.49% active | AID 556;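 active = the 320 compounds with the highest percent inhibition in the single-dose primary screen, excluding strongly autofluorescent ones, cut at about 32% in these data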;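 note: kinetic rate of NADH fluorescence loss reporting ADP formed by the decarboxylase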
# NADH enzymes – inhibitors of enzymes used to reach an NAD/NADH endpoint; coupled PK/LDH NADH assays, four targets; 65,000 tested, 0.02% active; IC50, µM (titrated, usually from 10 µM), without a hit: top-dose inhibition; AID 774;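 active = single-dose screening hits from any of four coupled enzyme assays that gave an IC50 when retested across doses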;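 note: the DPM-DC format reads NADH fluorescence rather than 340 nm absorbance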
# MK inhibit – S. pneumoniae mevalonate kinase inhibition; purified MK, PK/LDH-coupled NADH absorbance 340 nm; inhibition, % at 10 µM; 65,000 tested, 0.48% active;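 active = ranked among the strongest by inhibition in the single 10 µM screen, a fixed top-ranked set picked for dose follow-up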
# Autofluor 339 – intrinsic fluorescence of library compounds, ex339/em460 – biochemical, MLSMR library, data from DPM-DC assay, artefact control, profiling panel. compound autofluorescence, ex339/em460 nm, NADH buffer; active compounds read high; 1 = no-compound wells, NADH background. fluorescence fold increase at 10 µM. 65,000 tested, 5.5% active;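 active = at 10 µM, mean starting fluorescence two-fold or more over control wells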;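 note: signal is the first read of a kinetic run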
# Abs 340nm – compound absorbs light at 340 nm; compound absorbance at 340 nm, fold over control; fold change at 10 µM; 65,000 tested, under 10 active; AID 708;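 active = at 10 µM dose, initial 340 nm absorbance at least 2 fold that of control wells; inactive = change under 2 fold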;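 note: initial absorbance extrapolated from kinetic A340 decline of NADH oxidation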
# The depositor's hits bear a star; i = inactive; nt = no result shown; + = active, no number. Shown are actives, neighbours in structure and some others; about 6.5% of the full set was active somewhere.
SMILES,Spn PMK inh,DPM-DC inhibit,NADH enzymes,MK inhibit,Autofluor 339,Abs 340nm
O=C(CCn1nnc2ccccc21)N1CCC(O)(c2cccc(F)c2)CC1,0.0,i,2.0%,6.0,1.13,1.05
CCn1c(=O)cc(OCC(=O)N2CCCC2)c2ccccc21,0.0,i,0.0%,0.0,1.06,1.04
COc1cccc(C2=CC(c3ccc(N(C)C)cc3)n3ncnc3N2)c1 (centres undefined),8.0,i,10.0%,13.0,2.08*,1.09
COC(=O)c1oc2nc(C)cc(C)c2c1N,4.0,nt,2.0%,0.0,3.86*,1.05
O/N=C(\c1ccc(Cl)cc1)c1cc2ccccc2o1,0.0,i,2.0%,7.0,1.1,1.04
O=c1ccc(Oc2nc(N3CCCCC3)nc(N3CCCCC3)n2)n[nH]1,13.0,i,5.0%,2.0,1.06,0.99
COc1cc2[nH]c3c(N4CCC(C(N)=O)CC4)ncnc3c2cc1OC,19.0,i,12.0%,3.0,2.8*,1.03
CNC(=O)c1cc2ccc(OC)cc2oc1=O,4.0,nt,7.0%,10.0,3.57*,1.21
O=C(CN1C(=O)C2CC=CCC2C1=O)Nc1nc2ccccc2[nH]1 (centres undefined),18.0,i,8.0%,0.0,1.32,1.03
O=C(c1ccco1)N1CCN(Cc2ccccc2C(F)(F)F)CC1,0.0,i,16.0%,48.0*,1.08,1
O=c1c2ccccc2c2ccccc2c(=O)n1Cc1ccco1,2.0,i,7.0%,11.0,1.12,1.04
CC(C)N(Cc1nnc(-c2ccccc2Cl)o1)C(=O)c1cccc(C#N)c1,0.0,i,7.0%,12.0,1.07,1.02
O=C(O)CCc1ccc(-c2ccccc2)n1CC1CCCO1 (centres undefined),8.0,nt,10.0%,11.0,4*,1.03
COc1cccc(C2=CC(c3ccccc3)n3ncnc3N2)c1 (centres undefined),10.0,i,6.0%,1.0,1.59,1.06
CCCCCCNC(=O)C(C(=O)OCC)C1CCCCC1 (centres undefined),14.0,i,5.0%,2.0,1.1,1.04
Cc1cc2c(c(Sc3ccccc3)n1)C(=O)OC2,15.0,i,7.0%,6.0,1.11,1.02
COc1ccc(OC)c2c(C)cc(N3CCN(C(=O)c4ccc(F)cc4)CC3)nc12,4.0,i,6.0%,3.0,2.94*,1.07
COc1ccc(-c2ccc(-c3nnc(-c4ccncc4)o3)cc2)cc1,15.0,+,9.0%,12.0,2.35*,1.01
CCOC(=O)c1cncc(NC(=O)c2ccccc2)c1,16.0,+,20.0%,8.0,0.61,1.03
CCCCOc1ccc(-c2nnc(-c3ccncc3)o2)cc1,15.0,i,14.0%,10.0,3.02*,1.02
Cc1n[nH]c(C)c1S(=O)(=O)N(CC(=O)Nc1ccc2c(c1)OCCO2)c1ccc(C(C)C)cc1,0.0,i,2.0%,5.0,0.99,1.03
CC1(C)Cc2c(C#N)c(NC3CCCCC3)nc(-c3ccco3)c2CO1,2.0,nt,4.0%,6.0,2.16*,1.07
COc1cccc(OC)c1OCCCCN1CCCC1,8.0,i,20.0%,52.0*,1.01,1.07
Fc1cccc(-c2cc3nc4c(c(N5CCN(c6cnccn6)CC5)n3n2)CCCC4)c1,12.0,nt,5.0%,10.0,2.36*,0.99
CCOC(=O)c1oc2c(CN3CCN(C)CC3)c(O)ccc2c(=O)c1-c1ccccc1OC,1.0,i,1.0%,1.0,0.97,1.01
COc1cc2c(cc1OC)-c1cc(N3CCCc4ccccc43)nc(=O)n1CC2,0.0,i,6.0%,14.0,1.12,1.19
COc1ccc(-c2cc(C(F)F)n3ncc(C(=O)NCC4CCCO4)c3n2)cc1 (centres undefined),5.0,nt,4.0%,6.0,2.99*,1.01
CCOC(=O)CSCc1nc(-c2ccc(Cl)cc2)oc1C,0.0,i,1.0%,3.0,1.07,1.03
Cc1ccnc(NC(=O)CCC(=O)N(CC(=O)NC2CCCCC2)CC2CCCO2)c1 (centres undefined),1.0,i,1.0%,2.0,1.15,1.02
COCC(C)NC(=O)c1cc(-c2ccccc2OC)on1 (centres undefined),14.0,i,7.0%,7.0,1.18,1
